Laboratory results reported in PubChem BioAssay (NCI).
This is part of a sample that, as a whole, favours compounds with a hit. Of some 79,000 tested, about 15% had one in any assay. A number with no mark means an inactive call. Active and inactive are the calls of the source. No stated cut-off is given here; in the data, active means growth inhibition above about 70%; inactive means the rest.

Test: NCI Yeast Anticancer Drug Screen. Data for the mec2-1 strain (AID 157)
Conditions: S. cerevisiae mec2-1 strain, stronger effect = higher value
Protocol: Growth inhibition of yeast strains with defined genetic alterations is measured as a screen for potential anti-cancer activity. Selected strains with alterations in DNA damage repair or cell cycle control were exposed to compounds and growth inhibition was measured relative to vehicle treated controls. The strain used in this assay is mec2-1

[1] = at 5.0 µM (retest, dose inferred, filed as 0.5)
[2] = at 50.0 µM (retest, dose inferred, filed as 5.0)

| Structure (SMILES) | growth inhibition [1] | growth inhibition [2] | growth inhibition (at 50.0 µM) |
| --- | --- | --- | --- |
| CCCCCCCCCCCCNCc1ccc(Cl)c(Cl)c1 | 91% (active) | 98% (active) | 99.7% (active) |
| CN(C)C(=S)/N=c1\ss/c(=N\C(=S)N(C)C)n1-c1cccc(Cl)c1 | 15% | 2% | 95.2% (active) |
| O=C(c1ccc(O)cc1)c1ccccc1O | -7% | 23% | 37.2% |
| CCOc1c(N=Nc2ccc(Cl)cc2)c(-c2ccccc2)nn1C(N)=S | -11% | 89% (active) | 94.7% (active) |
| CCOSc1ccccc1 | 5% | 63% | 32.7% |
| CCn1c2ccccc2n2c(=O)cc(-c3ccccc3)c(C#N)c12 | -2% | -2% | 12.7% |
| O=C1C(=C2C(=O)c3ccccc3[N+]2=O)N([O-])c2ccccc21 | -6% | 59% | 56% |
| COc1cc2c(oc(=O)c3cc(C)cc(OC)c32)c2c(C3OC(C)C(O)C(C)(O)C3O)ccc(O)c12 (configuration not stated) | 72% (active) | 97% (active) | 89.3% (active) |
| Cc1ccc(O)c(Cc2cccc(Cl)c2)c1 | -7% | 99% (active) | 99.5% (active) |
| COc1cc(/C=C/C2=C(C)C(=O)CC(c3cc(OC)c(OC)c(OC)c3)C2C)cc(OC)c1OC (configuration not stated) | -5% | 22% | -1.7% |
| COC(=O)C1=C(C)NC(C)=C([N+](=O)[O-])C1c1cccc(N=O)c1 (configuration not stated) | 16% | 98% (active) | 72.1% (active) |
| CCOC(=O)c1c(Br)c(-c2ccc(Br)cc2)c(Br)n1C | -7% | -29% | -16.1% |
| CC(CCOP(=O)(O)OCCC(C)CC(C)(C)C)CC(C)(C)C (configuration not stated) | -9% | 13% | 62.6% |
| CCC[CH2][Sn]([CH2]CCC)([O]C(=O)Cc1ccc(F)cc1)[O]C(=O)Cc1ccc(F)cc1 | 30% | 30% | 81.5% (active) |
